According to publication PMC7819943, “Rice protein-binding microarrays: a tool to detect cis-acting elements near promoter regions in rice”:
In all, about 68,000 sequences were measured (“fluorescence intensity (a.u.)”: median about 9,100, highest 2% from about 16,000 on). Only a selection was taken, and the highest values are over-represented in it overall.

molecular target: OsWRKY34 (Oryza sativa, UniProt Q0JBA9 1-250); experiment: protein-binding microarray (RPBM); PBS, 2% BSA, 51.3 ng/ul salmon testes DNA, 50 uM zinc acetate, 200 nM TF, 25 C, 1 h; high values mean tight binding; details: protein: recombinant; tags: N-terminal polyhistidine and DsRed monomer fusion (pET32a); label: CyDye5-dUTP incorporated in the synthesized complementary strand; 3' TTTTT single-stranded linker to array surface; dsDNA, one strand shown
Sequence (Q0JBA9 entry or part of it): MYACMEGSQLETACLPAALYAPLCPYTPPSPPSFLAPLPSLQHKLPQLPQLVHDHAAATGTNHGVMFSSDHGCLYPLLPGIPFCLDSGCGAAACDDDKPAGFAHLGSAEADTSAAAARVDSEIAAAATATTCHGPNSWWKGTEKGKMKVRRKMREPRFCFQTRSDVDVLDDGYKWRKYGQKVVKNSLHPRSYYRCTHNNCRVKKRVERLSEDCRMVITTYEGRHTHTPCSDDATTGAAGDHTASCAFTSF
Outline: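 An Axon 4000B scanner gave the binding signal as per-feature fluorescence intensity in arbitrary units. This followed washing of a custom Agilent array that had been incubated for 1 h at 25 °C with 200 nM protein in PBS, 2% BSA, salmon testes DNA and 50 µM zinc acetate. The proteins were transcription factors fused at the N-terminus to polyhistidine and DsRed, expressed in E. coli BL21-CodonPlus and purified on Ni–NTA.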

Which binding signal does the source give for “TTTGTCCTGGGCTTCTTTCGGCCCAATCTCTCTCCCGTCGCGGAGTCACCTAGTGCAG” here?
Its binding signal is 11100 fluorescence intensity (a.u.).

For “ATTTTGATTAGTGCGTTTGATTAGTGGTGTTTATTATGTCCGGAGTCACCTAGTGCAG”, which binding signal is on record?
The binding signal was 9410 fluorescence intensity (a.u.).

“GCGGGATGGGGAGGCGGCGCCGCGAGGAGGAGGGGATGGGCGGAGTCACCTAGTGCAG” was tested. Which binding signal did it give?
Its binding signal is 11900 fluorescence intensity (a.u.).

Which binding signal does the source give for “TGGCTCCGCCACGTCCTCGTCGCCTGGAACTCGCTCGTCTCGGAGTCACCTAGTGCAG” here?
Its binding signal is 8680 fluorescence intensity (a.u.).

With “CCATTCCTCTGTTTACCTCTGCTCTGTATACATACTCCGGCGGAGTCACCTAGTGCAG” as the sequence, how does the binding signal read?
The binding signal was 9220 fluorescence intensity (a.u.).

Which binding signal does the source give for “GGGACCCGATTTGGGCGGTATATACCTTACTTCACGTGCACGGAGTCACCTAGTGCAG” here?
The binding signal was 8920 fluorescence intensity (a.u.).

“TCATTTTGTATTTTGTTGTCTCTGTCTTGCTGTTCCCTCGCGGAGTCACCTAGTGCAG” was tested. Which binding signal did it give?
Its binding signal is 8810 fluorescence intensity (a.u.).

For “GATGTCTCTCTTTTTTTTTTTGGTTTGGGTTGTCACTTTTCGGAGTCACCTAGTGCAG”, which binding signal is on record?
The binding signal was 9400 fluorescence intensity (a.u.).

How did the binding signal turn out when “GACATAAGTTTATTATCTATATCCATAGTACGTTTAATCCCGGAGTCACCTAGTGCAG” was run?
The binding signal was 10100 fluorescence intensity (a.u.).

“GGCGGCGGCGGCGGCGGCGGGGAGGAGGTGAAGGTGGAGGCGGAGTCACCTAGTGCAG” was tested. Which binding signal did it give?
Its binding signal is 14100 fluorescence intensity (a.u.).

How did the binding signal turn out when “TTCATATCTGCTTTTTCCTATATATGTGTGTGTGACTGCACGGAGTCACCTAGTGCAG” was run?
Its binding signal is 9710 fluorescence intensity (a.u.).

For “AACTTGAGCGTTGACCGCTTTGACTCCTCTTCTTTCTCCACGGAGTCACCTAGTGCAG”, which binding signal is on record?
Its binding signal is 24900 fluorescence intensity (a.u.).

With “CTTTTTGTTTTGGCCTTGACGTCGTGTTCACCGCCTCTACCGGAGTCACCTAGTGCAG” as the sequence, how does the binding signal read?
Its binding signal is 11800 fluorescence intensity (a.u.).

“GCGGGACTTGCAGATCCGAGCGGGCGGGGCGGGGCGGGTTCGGAGTCACCTAGTGCAG” was tested. Which binding signal did it give?
The binding signal was 22000 fluorescence intensity (a.u.).

Which binding signal does the source give for “ACCATTGTCGCATGCTCACATCCCATCTTTTCCAAAGGGACGGAGTCACCTAGTGCAG” here?
Its binding signal is 10300 fluorescence intensity (a.u.).

With “ATTTTTTAAGTGTACGTTGTTGTTGACTTTTTTTATTAACCGGAGTCACCTAGTGCAG” as the sequence, how does the binding signal read?
The binding signal was 14400 fluorescence intensity (a.u.).

“CAAATTACTTCCTTTTCAAAATCTAGGATACCGTTGACTTCGGAGTCACCTAGTGCAG” was tested. Which binding signal did it give?
Its binding signal is 9460 fluorescence intensity (a.u.).

“TGATTTTTTAGGGAGGGGTGGTTAGTATAAGAGGGTTTTCCGGAGTCACCTAGTGCAG” was tested. Which binding signal did it give?
The binding signal was 20000 fluorescence intensity (a.u.).

With “CGGGGCCCAACGAGGTGGCGCCGTGGCTGGTGGGGCGGGTCGGAGTCACCTAGTGCAG” as the sequence, how does the binding signal read?
The binding signal was 9270 fluorescence intensity (a.u.).

“ATCCAGTGAGCTCGAGGCTTCCCATCTATCCGCCGTTGGTCGGAGTCACCTAGTGCAG” was tested. Which binding signal did it give?
The binding signal was 8260 fluorescence intensity (a.u.).

How did the binding signal turn out when “TCTCCCTTTCATTTTTATGTATGTTGGAATTATTTTTGTTCGGAGTCACCTAGTGCAG” was run?
Its binding signal is 8590 fluorescence intensity (a.u.).

For “ACTTTTACATAGAATTTTTTTTTGAACACACCGTTTAGCACGGAGTCACCTAGTGCAG”, which binding signal is on record?
The binding signal was 8510 fluorescence intensity (a.u.).

For “TTTGCAATATCAGGGGTGTGTTACATATGTATTTCGATTTCGGAGTCACCTAGTGCAG”, which binding signal is on record?
The binding signal was 12400 fluorescence intensity (a.u.).

How did the binding signal turn out when “CTTCCCACGCCAACGCCTCCGCTCCCGCTCGTACCACGCGCGGAGTCACCTAGTGCAG” was run?
Its binding signal is 8090 fluorescence intensity (a.u.).

For “AAGCGGGGATTTTATGTGGGCAGTGGGTTTTCTTCTTAAACGGAGTCACCTAGTGCAG”, which binding signal is on record?
The binding signal was 19300 fluorescence intensity (a.u.).

With “CACCGTTGACTTTTTGACCAACGTTTGACCCTTTGTTTTACGGAGTCACCTAGTGCAG” as the sequence, how does the binding signal read?
The binding signal was 57700 fluorescence intensity (a.u.).

With “TCATCATGTGACCGACCACCGCATCCTCAGTTGACCCAGTCGGAGTCACCTAGTGCAG” as the sequence, how does the binding signal read?
The binding signal was 8640 fluorescence intensity (a.u.).

“TTGGTGAGGGTTTGGGTTTGGTGGTGGAGTGGAGTGGAGTCGGAGTCACCTAGTGCAG” was tested. Which binding signal did it give?
Its binding signal is 10700 fluorescence intensity (a.u.).

For “ACACCGGCCGCCGAGCTCGCCTCCTCTCTTGTCGCCCACACGGAGTCACCTAGTGCAG”, which binding signal is on record?
The binding signal was 10100 fluorescence intensity (a.u.).

With “ACGCCGTTAACTTTTTATCCAATGTTTGACCATTCGTCTTCGGAGTCACCTAGTGCAG” as the sequence, how does the binding signal read?
The binding signal was 13000 fluorescence intensity (a.u.).

“ACTCACAGAAAGCGTCGGGGCGGGTCTGGGAGGGCTTGCGCGGAGTCACCTAGTGCAG” was tested. Which binding signal did it give?
Its binding signal is 9140 fluorescence intensity (a.u.).

With “GTAGTGCTGATGTTGTACTGTGTTTTTTTACCCGTTTTATCGGAGTCACCTAGTGCAG” as the sequence, how does the binding signal read?
Its binding signal is 11500 fluorescence intensity (a.u.).

Which binding signal does the source give for “GGCCACGCCCGCCTCCGCGATCGTCCTCGCCGGCGACTGCCGGAGTCACCTAGTGCAG” here?
The binding signal was 8410 fluorescence intensity (a.u.).

“TGGTGGTGGTGGTGGCTGTAGTGTGGAGGTGGTGGGGAGTCGGAGTCACCTAGTGCAG” was tested. Which binding signal did it give?
The binding signal was 16700 fluorescence intensity (a.u.).

How did the binding signal turn out when “GTTTTACATTTGTCCTAAATCAAACATATCTATCTTTGACCGGAGTCACCTAGTGCAG” was run?
Its binding signal is 8180 fluorescence intensity (a.u.).

For “GTTTGTCGTAGTAGTTTATTTTTGACACCGGCTTTCAAATCGGAGTCACCTAGTGCAG”, which binding signal is on record?
Its binding signal is 9880 fluorescence intensity (a.u.).

“ACCACCGCCGCGGCGGCGTCGCCCACGCCGTGCCGCCCCGCGGAGTCACCTAGTGCAG” was tested. Which binding signal did it give?
The binding signal was 8160 fluorescence intensity (a.u.).

With “CCAAACCCAACCCTCGACGCCAATTAAACACCAATTTTCTCGGAGTCACCTAGTGCAG” as the sequence, how does the binding signal read?
The binding signal was 8920 fluorescence intensity (a.u.).

“CTCGCCGCCGTTCGTCTCCGCCGCCACCGCCGCCGCCATGCGGAGTCACCTAGTGCAG” was tested. Which binding signal did it give?
The binding signal was 11300 fluorescence intensity (a.u.).

With “GCGGGATCGCGCGGGCGGCGGCGGCGGCGGGGAGGGGATGCGGAGTCACCTAGTGCAG” as the sequence, how does the binding signal read?
Its binding signal is 16900 fluorescence intensity (a.u.).

How did the binding signal turn out when “CTTACTACCTCCGTATTTTAGTGTATGATGCCGTTGACTTCGGAGTCACCTAGTGCAG” was run?
Its binding signal is 14500 fluorescence intensity (a.u.).

How did the binding signal turn out when “TTTGACACCGTTGACTTTTTTAAACATGTTTAACTGTTCGCGGAGTCACCTAGTGCAG” was run?
Its binding signal is 33900 fluorescence intensity (a.u.).
